A selection: hits, their analogues and other compounds. The true share with any hit is near 1.8%.
PP5 inh = PP5 (human) phosphatase inhibition. purified PP5c, OMFP substrate fluorescence. P53041. 320,000 compounds, 0.18% hits. inhibition, % at 6.7 µM;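 active = inhibition above the campaign's mean inhibition across all tested compounds plus 3 SD, cut at about 9.5% in these data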
PME-1 inh = PME-1 (human) inhibition | Q9Y570 | recombinant PME-1, FP-Rh probe fluorescence polarization | inhibition, % at 5.9 µM | 320,000 compounds, 0.53% hits;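 active = inhibition above the campaign mean of all compounds plus 3 SD, cut at about 26% in these data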;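 also: competitive labeling of PME-1 active site by serine hydrolase directed probe; inhibitors block probe labeling so polarization falls and inhibition rises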
Target sequence (Q9Y570 whole entry, looked up): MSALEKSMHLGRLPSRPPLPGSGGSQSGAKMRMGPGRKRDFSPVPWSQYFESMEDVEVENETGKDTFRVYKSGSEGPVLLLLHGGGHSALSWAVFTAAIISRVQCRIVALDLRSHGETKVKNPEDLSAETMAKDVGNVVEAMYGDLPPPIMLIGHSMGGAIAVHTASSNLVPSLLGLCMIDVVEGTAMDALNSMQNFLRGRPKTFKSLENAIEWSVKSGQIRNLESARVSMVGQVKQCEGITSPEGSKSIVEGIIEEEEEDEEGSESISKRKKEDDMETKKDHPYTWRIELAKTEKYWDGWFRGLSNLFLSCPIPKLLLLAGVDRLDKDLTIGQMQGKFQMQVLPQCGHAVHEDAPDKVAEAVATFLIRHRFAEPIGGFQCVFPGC
Fam108B inh = blocks mouse Fam108B hydrolase in RBBP9 counter-screen | AID 1947 | 300,000 compounds, 0.33% hits | recombinant Fam108B, FP-Rh probe fluorescence polarization | inhibition, % at 9.51 µM;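 active = inhibition above the screen mean inhibition plus 3 SD, computed separately per campaign, cut at about 18% in these data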;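 also: inhibitors lower polarization as less probe binds the enzyme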
PP1 counter = counter-screen for PP5 inhibitors: inhibitors of human PP1-alpha; 320,000 compounds, 0.9% hits; purified PP1alpha, OMFP fluorescence; P62136; AID 2235; inhibition, % at 6.7 µM;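 active = inhibition above the mean inhibition of all tested compounds plus 3 SD, computed separately for each screening campaign, cut at about 15% in these data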
LYPLA2 counter = counter-screen for PME1 inhibitors: inhibitors of human LYPLA2; O95372; recombinant LYPLA2, FP-Rh probe fluorescence polarization; inhibition, % at 5.9 µM; 320,000 compounds, 0.38% hits;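 active = inhibition above the screen-wide mean plus 3 SD, limit set per campaign, cut at about 26% in these data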
LYPLA1 inh = blocks human lysophospholipase 1, a PME1 counter-screen; O75608; recombinant LYPLA1, FP-Rh probe fluorescence polarization; inhibition, % at 5.9 µM; 320,000 compounds, 0.16% hits;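 active = inhibition above the mean of all tested compounds plus 3 SD, set per campaign, cut at about 14% in these data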;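 also: inhibitors block serine hydrolase probe labeling of LYPLA1 so polarization falls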
PP1 confirm = human PP1 phosphatase inhibition, confirmation. shares compounds with PP1 counter. purified PP1alpha, OMFP substrate fluorescence. inhibition, % at 6.7 µM. 1,900 compounds, 52% hits. AID 2358;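 active = mean PP1 inhibition above a set limit taken from the earlier primary screen, cut at about 15% in these data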
PP5 counter = counter-screen for PP1 inhibitors: human PP5 phosphatase inhibition; inhibition, % at 6.7 µM; AID 2360; 1,900 compounds, 4% hits; purified PP5c, OMFP fluorescence; shares compounds with PP1 counter;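 active = mean PP5 inhibition over triplicate wells above about 9.5% taken from the earlier PP1 screen, limit read from the data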
Large screens that a line does not name were inactive (follow-up assays come after a bar, where shown).

CCN(CC)S(=O)(=O)c1ccc2c(c1)nc(CCC(=O)Nc1ccc3c(c1)OCO3)n2C	none
O=C(Nc1ccccc1)c1ccc(Cn2cc(C(F)(F)F)ccc2=O)cc1	none
CCOc1ncccc1C(=O)OCC(=O)NCCc1ccc(S(N)(=O)=O)cc1	none (no result: Fam108B inh)
CCN1C(=O)[C@H]2[C@@H](c3ccc(C)cc3)N3C(=O)N(c4ccc(OC)cc4)C(=O)[C@@]3(CC)[C@H]2C1=O	none
Cc1ccc(C(=O)CSc2nnc(CNc3ccc(C)cc3C)n2Cc2ccco2)cc1	none
O=C(NNc1c2ccccc2nc2ccccc12)c1ccccc1Cl	none
CCC(=O)N1CCN(c2ccccc2NC(=O)c2ccc(-c3cccc([N+](=O)[O-])c3)o2)CC1	PP1 counter 19 | PP1 confirm 17 | PP5 counter inactive
S=c1[nH]nc(-c2cc(-c3ccccc3)n[nH]2)n1/N=C/c1ccc(Br)s1	PP1 counter 28 | PP1 confirm 33 | PP5 counter inactive
O=C(C[n+]1cc(-c2ccc(Cl)cc2)n2c1CCC2)Nc1nc(-c2ccc(F)cc2)cs1	PP1 counter 21.2 | PP1 confirm inactive | PP5 counter inactive
Cc1ccc(C)c(N2CCN(C(=O)c3cc4sccc4n3C)CC2)c1	none
COC(=O)C1Cc2c([nH]c3ccccc23)CN1C(C)=O (stereo unspecified)	none
CN(C)C1(CNC(=O)C2CCN(S(=O)(=O)c3ccccc3C(F)(F)F)CC2)CCCCC1	none
O=C(O)c1cc(-c2ccc(Cl)c(Cl)c2)n(-c2ccc(F)cc2)n1	PP1 counter 53 | PP1 confirm 49 | PP5 counter inactive
[S-]c1nnc(-c2ccc(Br)cc2)n1-c1ccccc1.[Zn+2]	PP1 counter 20.1 | PP1 confirm 23.6 | PP5 counter inactive
COc1ccc(C(=O)CSc2nnc(CNc3ccc(C)cc3C)n2Cc2ccco2)cc1	PP1 counter 23 | PP1 confirm inactive | PP5 counter inactive
C/C(=N\NC(=O)c1cc2ccccc2cc1O)c1ccccn1	none
Cc1ccc(NC(=O)CNC(=O)c2ccco2)c(Cl)c1	none
CSCCC(NC(=O)COc1ccccc1)C(=O)OCC(=O)c1ccccc1 (stereo unspecified)	PP1 counter 60.5 | PP1 confirm inactive | PP5 counter inactive
COc1cc(OC)cc(C(=O)NCCCCc2ccccc2)c1	none
O=C(N/N=C/c1cc([N+](=O)[O-])cc([N+](=O)[O-])c1O)/C(=C\c1cccs1)NC(=O)c1ccccc1	PP1 counter 21 | PP1 confirm 30 | PP5 counter inactive
Cc1ccc2nc(-c3ccc(SCC(=O)Nc4nnc(C)s4)nc3)[nH]c2c1	PP1 counter 20 | PP1 confirm 25 | PP5 counter inactive
CCCOc1ccc(C2C(C(=O)c3ccc(C)o3)=C(O)C(=O)N2Cc2ccco2)cc1 (stereo unspecified)	PP1 counter 27.0 | PP1 confirm 38.9 | PP5 counter inactive
Cc1ccc(NC(=O)C2C3CCC(O3)C2C(=O)O)cc1C (stereo unspecified)	PP5 inh 83, PP1 counter 81 | PP1 confirm 22 | PP5 counter 43
Cc1ccc(C(=O)CNc2cc(C)ccc2C)cc1	none
Cc1n[nH]c(=O)c2c(NC(=O)CSc3ccccc3Cl)oc(C)c12	none
COc1ccc(/C(C)=N\NC(=O)CSc2nnc(C)s2)cc1	PP1 counter 19 | PP1 confirm inactive | PP5 counter inactive
N#Cc1ccc(CSc2nnc(NC(=O)c3ccc4ncsc4c3)s2)cc1	PP1 counter 24 | PP1 confirm 49 | PP5 counter inactive
CC(=O)c1cccc(NC(=O)CCc2nnc3ccc(N4CCOCC4)nn23)c1	none
O=C1OC(=O)C2C1[C@@H]1CC[C@H]2O1 (stereo partly specified)	PP5 inh 76.9, PP1 counter 79.1 | PP1 confirm 65.9 | PP5 counter 68.5
